From PubChem
VP16 counter: Gal4-VP16 reporter inhibition counter-screen; Drosophila S2 Gal4-VP16 UAS-luciferase, luminescence, 20 h; Potency, µM (doses to about 53.6 µM), inactives show at the highest dose activity, negative = inhibition, most hits filed as inhibitors; 310,000 tested, 3.5% active; AID 2546;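 also: Gal4-VP16 expression switched on by copper sulfate through the metallothionein promoter; nearly all actives have a fitted effect of over 50% in size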
TDP1 cell noCPT: qHTS for Inhibitors of human tyrosyl-DNA phosphodiesterase 1 (TDP1): qHTS in cells in absence of CPT; DT40 Tdp1-/- hTDP1 cells, no CPT, ATP luminescence, 48 h; Potency, µM (highest dose often 46.2 µM), for the others: top-dose activity change, negative = growth inhibition, usual class: inhibitors; 420,000 tested, 15% active; also: nearly all actives have a fitted effect of over 55% in size
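Chicken DT40 Tdp1-/- cells stably complemented with human TDP1 were seeded at 400 cells/well with DMSO in place of 20 nM camptothecin. After compound pinning, cells grew at least 48 hr at 37 °C; viability read by CellTiter-Glo luminescence.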
RORgamma inh: blocks mouse ROR gamma transcriptional activity; AID 2551; P51450; 310,000 tested, 5.4% active; Potency, µM (titrated, usually from 53.6 µM), for inactives: at the top dose activity change, negative = inhibition, most hits filed as inhibitors; Drosophila S2 Gal4-RORgamma UAS-luciferase reporter, 20 h; also: nearly all actives have a fitted effect of over 60% in size
Target sequence (P51450 whole entry, looked up, the tested form may be a part): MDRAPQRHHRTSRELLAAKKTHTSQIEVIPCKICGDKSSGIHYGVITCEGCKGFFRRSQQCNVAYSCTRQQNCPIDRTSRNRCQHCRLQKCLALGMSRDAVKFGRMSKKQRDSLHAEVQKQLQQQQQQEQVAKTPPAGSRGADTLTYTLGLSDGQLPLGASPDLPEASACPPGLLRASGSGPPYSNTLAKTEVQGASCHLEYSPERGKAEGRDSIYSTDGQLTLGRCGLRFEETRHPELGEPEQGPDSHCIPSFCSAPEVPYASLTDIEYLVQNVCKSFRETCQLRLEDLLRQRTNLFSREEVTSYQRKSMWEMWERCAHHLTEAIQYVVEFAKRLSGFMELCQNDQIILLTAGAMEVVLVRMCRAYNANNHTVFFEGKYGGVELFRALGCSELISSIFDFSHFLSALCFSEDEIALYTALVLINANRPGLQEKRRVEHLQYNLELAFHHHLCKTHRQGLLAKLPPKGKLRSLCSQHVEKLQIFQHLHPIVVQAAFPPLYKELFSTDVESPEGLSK
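In this cell-based reporter format, copper sulfate (700 uM final) drives Gal4–ROR gamma fusion expression from a metallothionein promoter in Drosophila Schneider cells; compounds preincubated 1 hr, reporter read after 20 hr at ambient temperature.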
TDP1 inh: blocks human tyrosyl-DNA phosphodiesterase 1; Q9NUW8; recombinant TDP1, AlphaScreen DNA substrate cleavage; Potency, µM (series often up to 130 µM), for inactives: at the top dose activity change, negative = inhibition, actives largely listed as inhibitors; 350,000 tested, 0.28% active; AID 485290; also: nearly all actives have a fitted effect of over 40% in size
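Signal: AlphaScreen proximity between streptavidin donor and anti-FITC acceptor beads on intact substrate. Reaction: Tdp1 1 nM, substrate 15 nM final, 5 min RT after 15 min compound preincubation.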
TDP1 cell CPT: DT40-hTDP1 cell growth loss with CPT. chicken DT40 Tdp1-/-;hTDP1 cells + 20 nM CPT, ATP luminescence, 48 h. Potency, µM (top dose mostly 46.2 µM), without a hit: top-dose activity change, negative = growth inhibition, most hits filed as inhibitors. 420,000 tested, 12% active; also: nearly all actives have a fitted effect of over 55% in size
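Cell growth measured by CellTiter-Glo luminescence after a minimum 48 h, 37 C compound exposure with 20 nM CPT in Tdp1-knockout DT40 cells stably expressing hTDP1, seeded 400/well; qHTS titration format.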
The depositor's hits bear a star; ? = inconclusive; . = no result given; ! = not confirmed by another sample; [ ] = another dose, or the depositor's remark. Shown are actives, neighbours in structure and some others; about 19% of the full set was active somewhere. Calls follow the shape of the dose curve; as a rule, active = well fitted curve in the direction sought with a large enough effect; inconclusive = small, poorly fitted or top-dose-only effect, or another doubt; inactive = no such curve, though single readings can be large; an effect the other way counts as inactive or inconclusive. % is scaled to controls: 0 for no effect and ±100 for the full control effect; potency is read from the fitted curve at half-maximal effect.

SMILES	VP16 counter	TDP1 cell noCPT	RORgamma inh	TDP1 inh	TDP1 cell CPT
O=C(c1ccc(S(=O)(=O)Cc2ccccc2F)c([N+](=O)[O-])c1)N1CCCC1	-14%	?	-24%	2%	18µM*
COc1ccc(-n2c(=O)c3c4c(sc3n(Cc3cccc(F)c3)c2=O)CN(C(C)=O)CC4)c(OC)c1	-10%	.	1%	5%	.
COc1ccc(OC)c(Nc2c3c(nc4ccccc24)CCC3)c1	-7%	0.58µM*	3%	9%	0.73µM*
CCCN(CC(=O)Nc1ccccc1C)C(=O)c1ccc(COc2ccccc2)cc1	?	?	?	0%	23µM*
CCN(CC)S(=O)(=O)c1ccc(SCC(=O)c2c(N)n(C3CC3)c(=O)[nH]c2=O)nc1	.	21µM*	.	.	?
CCN(CC)c1ccc(S(=O)(=O)N2CCOCC2)cc1NC(=O)CSC(=S)N1CCCC1	.	10µM*	.	6%	18µM*
CCc1nc2c(OCc3ccc(S(C)(=O)=O)cc3)cccn2c1N(C)C(=O)c1ccccc1F	.	-2%	.	.	-29%
CCc1ccccc1N1CC(C(=O)Nc2cc(S(=O)(=O)N3CCCC3)ccc2Cl)CC1=O (stereo not given)	.	15µM*	.	-6%[56.1 µM]	?
CCOC(=O)c1cccc(NC(=O)N2CC=C(c3c[nH]c4ccccc34)CC2)c1	.	21µM*	.	0%	?
COC(=O)c1cc(NC(=O)CN(c2ccccc2OC)S(=O)(=O)c2ccccc2)ccc1Cl	0%	?	14%	9%	?
COc1cccc(CCc2ccccc2OCC[C@@H]2C[C@@H](O)CN2C)c1	3%	.	7.1µM*	13%	.
S=c1[nH]nc(-c2ccncc2)n1/N=C/C(Cl)=C\c1ccccc1	?	8.2µM*	?	.	13µM*
Nc1ncnc2nc(Cl)[nH]c12	-8%	0%	-1%	7%[56.1 µM]	0%
N#Cc1ccccc1Sc1ccccc1C(=O)N1CCOCC1	-4%	-10%	4%	1%	-5%
Cc1ccsc1C(=O)N1CCN(S(=O)(=O)c2cccc(F)c2)CC1	.	-20%	.	.	-8%
CNC(=S)N1N=C(c2ccc(Br)cc2)CC1c1ccc(OC)cc1 (stereo not given)	?	9.2µM*	?	-6%	?
CCOc1ccc2c(c1)sc(N)[n+]2Cc1cc(C)cc2cccnc12	-20%	1µM*	?	4%	1µM*
O=C(/C=C/Nc1ccccc1Br)c1ccccn1	?	?	?	2%	?
COc1cc(OC)cc(C(=O)Nc2ccc3nc(N4CCC(C)CC4)cc(C)c3c2)c1	.	4.6µM*	.	-3%	9.2µM*
COc1ccccc1Nc1nc(C)cs1	?	2%	11µM*!	6%	-8%
CCN(CC)CCC(O)(c1ccccc1)C1CCCCC1 (stereo not given)	-1%	9%	11%	.	-2%
O=C(NCCc1ccccc1)c1ccc(-c2ccc(F)c(F)c2)c2ccoc12	.	4.1µM*	.	.	16µM*
Cc1ccc(O)c(C(=O)c2cnc3c(c2)CN(CCC(C)C)C(=O)N3)c1	-23%	12µM*	?	6%	10µM*
CN(C)S(=O)(=O)c1cccc(C(=O)Nc2ccc3c(c2)CCC3)c1	1%	18µM*	-13%	.	16µM*
Cc1cc(C)nc(Nc2nc(=O)c3ccccc3s2)n1	?	21µM*	?	4%	?
SMILES	VP16 counter	TDP1 cell noCPT	RORgamma inh	TDP1 inh	TDP1 cell CPT
CC(=O)Nc1ccc(NC(=O)Cc2ccc(S(=O)(=O)N3CCCCC3)s2)cc1	5%	?	?	0%	?
Cc1nn(CC(=O)NC(=O)NC2CCCC(C)C2C)c(=O)c(C#N)c1C (stereo not given)	.	-15%	.	.	-26%
CC(=O)N1CC(C)Sc2ccc(S(=O)(=O)NCc3ccc(Cl)cc3)cc21 (stereo not given)	?	?	?	1%	?
CCn1c(COc2ccccc2OC)nnc1SCC(=O)NC1CCCC1	-2%	0%	15%	1%	20%
COc1ccccc1C(=O)Nc1ccc2ccccc2c1	.	-22%	.	.	-11%
COc1ccc(C(=O)NC(=S)NCc2ccco2)cc1Br	6.3µM*	?	3.5µM*	10%	?
CCn1nccc1C(=O)Nc1ccc(C)c(C)c1	1%	-9%	19%	3%	2%
O=C(CCC(=O)NNc1nc2ccccc2c2nc(-c3ccccc3)nn12)NCCCN1CCOCC1	-14%	-19%	-1%	0%	-6%
Cc1ccc(Cc2c(C)nc3nc(SCC(=O)NCCCN4CCCCCC4)nn3c2C)cc1	2%	?	-16%	-12%[0.0935 µM]	?
CCNC(=O)c1c(NC(=O)c2cc(=O)c3ccc(C)c(C)c3o2)sc2c1CCCC2	.	-14%	.	4%	11%
COc1cc(OC)c(N(C)S(=O)(=O)c2cccc(C(=O)Nc3nccs3)c2)cc1Cl	.	18µM*	.	0%	?
O=C(Nc1cccc(Cl)c1)c1nc[nH]c1C(=O)NCCN(CCNC(=O)c1[nH]cnc1C(=O)Nc1cccc(Cl)c1)CCNC(=O)c1[nH]cnc1C(=O)Nc1cccc(Cl)c1	.	?	.	1%	?
COc1ccc(CC(=O)Nc2ccc(S(=O)(=O)NC(C)C)cc2)cc1	5%	?	19%	0%	?
CC(C)=N/N=C1\NC(=O)C(C)S1 (stereo not given)	?	-4%	11µM*	3%	5%
COc1cc2c(cc1OC)C1=NC(=O)CN1C(SCc1ccc(C)cc1)=N2	0%	2.6µM*	-18%	12%	6.5µM*
CC(C)NC(=O)NC(=O)COC(=O)c1ccccc1F	-12%	13%	11µM*	0%	5%
O=C1OCCC1Sc1nnc(-c2cccnc2)n1-c1ccccc1F (stereo not given)	-13%	-2%	26%	.	2%
C[C@@H]1NC(=O)[C@@H](C)COC(=O)[C@H](C)NC(=O)[C@@H](C)COC1=O	-8%[10 µM]	.	8%[10 µM]	9%[21 µM]	.
CCN(CC)S(=O)(=O)c1ccc(-c2csc(=Nc3cccc(C(F)(F)F)c3)n2Cc2ccc3c(c2)OCO3)cc1	.	9.2µM*	.	-2%	?
